Rows were chosen to be rich in hits. Some 1.1% of all compounds tested hit in one or more screens of this group.
HTR5A inv ag – inverse agonist of human HTR5A in OPRM1-OPRD1 counter-screen; P47898; HTR5A cell line, luminescence, inverse agonism; inhibition, % at 9.3 µM; 0.083% of 340,000 active; AID 504634; in the data active = inhibition mostly above about 23%, no sharp cut-off; inactive = mostly below about 18%
Target sequence (P47898 whole entry, looked up): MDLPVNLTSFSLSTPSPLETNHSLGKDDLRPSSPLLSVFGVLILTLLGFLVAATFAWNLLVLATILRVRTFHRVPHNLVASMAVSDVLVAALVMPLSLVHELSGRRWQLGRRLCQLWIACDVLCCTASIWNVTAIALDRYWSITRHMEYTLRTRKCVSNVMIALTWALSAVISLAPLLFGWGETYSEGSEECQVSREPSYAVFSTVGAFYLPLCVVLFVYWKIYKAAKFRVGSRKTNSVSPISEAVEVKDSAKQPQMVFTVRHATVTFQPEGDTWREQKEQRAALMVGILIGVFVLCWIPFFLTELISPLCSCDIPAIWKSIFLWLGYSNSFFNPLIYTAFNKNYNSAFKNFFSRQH
OPRM1-OPRD1 inv – mu-delta opioid heterodimer inverse agonism | cell-based MOR-DOR heterodimer luminescence | AID 504357 | P35372+P41143 | 0.21% of 340,000 active | inhibition, % at 9.3 µM; in the data active = inhibition above about 22%, passing the limit was not always enough
OPRM1-OPRD1 ag – agonists of human mu-delta opioid receptor heterodimerization; 0.3% of 340,000 active; activation, % at 9.3 µM; P35372+P41143; cells, OPRM1-OPRD1 heterodimerization, luminescence; in the data active = activation above about 18%
HTR5A ag ctr – HTR5A agonism, opioid heterodimer counter-screen. 0.61% of 340,000 active. HTR5A agonist assay, luminescence, cell-based. activation, % at 9.3 µM. AID 504692; in the data active = activation mostly above about 9.5%, no sharp cut-off; inactive = mostly below about 7.6%
Of the large screens only hits and unclear results are named; the others gave an inactive call.

COc1cccc(NC(C(=O)Nc2cccc(C(C)=O)c2)c2ccccc2)c1 (stereo not drawn)	none
COC(=O)c1ccccc1COn1c(=O)c[n+]([O-])c2ccccc21	none
Cc1cc(C)c(S(=O)(=O)N2CCCOC2CNC(=O)C(=O)NCCc2c[nH]c3ccccc23)c(C)c1 (stereo not drawn)	HTR5A ag ctr 12
C[C@H](CO)N1C[C@H](C)[C@@H](CN(C)S(=O)(=O)c2ccc(F)cc2)Oc2ccc(NC(=O)c3ccncc3)cc2C1=O	HTR5A ag ctr 9.5
CCOC(=O)C1CCCN(c2c(C(=O)c3ccccc3)cnc3ccc(OC)cc23)C1 (stereo not drawn)	HTR5A inv ag 30.5, OPRM1-OPRD1 inv 36.2
COc1ccc(CN(C(=O)c2oc3ccc(F)cc3c2C)C2CCS(=O)(=O)C2)cc1 (stereo not drawn)	none
CC(=O)c1ccc(NC(=O)N2CCCC(C(=O)c3ccc4c(c3)OCO4)C2)cc1 (stereo not drawn)	HTR5A ag ctr 11
COc1ccc(-c2cc(C3CCN(c4cc(Cl)nc(N)n4)CC3)[nH]n2)cc1	none
Cc1cc(C)cc(NC(=O)C(Nc2ccccc2)c2ccccc2)c1 (stereo not drawn)	HTR5A ag ctr 12
COc1cc(/C=N/Nc2ccc([N+](=O)[O-])cc2S(=O)(=O)N2CCOCC2)cc(OC)c1OC	none
COc1ccc(/C(N)=N/OC(=O)c2c(-c3ccccc3Cl)noc2C)cc1OC	HTR5A ag ctr 12.2
CC(=O)Nc1ccc(NC(=O)COC(=O)c2ccc([N+](=O)[O-])o2)cc1	HTR5A ag ctr 13
CCOC(=O)Cn1cnc([N+](=O)[O-])n1	none
COc1ccc(CC(=O)Nc2ccc(-c3nc4cc(C)ccc4o3)c(O)c2)cc1OC	HTR5A ag ctr 14
CCn1c(SCC(=O)Nc2cc(C)on2)nc2sc3c(c2c1=O)CCCC3	OPRM1-OPRD1 ag 26, HTR5A ag ctr 21
O=S(=O)(NC1CC1)c1ccc(S(=O)(=O)N2CCC3(CC2)OCCO3)cc1	none
NC(=O)CSCc1c(Cl)cccc1Cl	HTR5A ag ctr 12.5
Cc1cc(C)cc(NC(=O)C(=O)NCCc2c[nH]c3ccccc23)c1	HTR5A ag ctr 14
CCOc1ccc(NC(=O)CC2C(=O)Nc3ccccc3N2C(=O)c2ccccc2)cc1 (stereo not drawn)	none
O=C(Nc1ccc(Nc2ccccc2)cc1)c1c(Cl)cccc1Cl	none
O=C(NC(=S)NNC(=O)[C@H]1C[C@@H]1c1ccccc1)c1ccc(F)cc1	none
COc1cc(C)c(NC(=O)COc2cccc3c2OC(C)(C)C3)cc1OC	none
COc1ccc(-c2nn(Cc3ccccc3)cc2C(=O)N2CCN(c3ncccn3)CC2)cc1OC	HTR5A ag ctr 12
Cc1cccc(N=C2CSC(=O)N2)c1	none
COc1cccc(NC(=O)c2cc(-c3ccccn3)nc3ccccc23)c1	none
Cc1ccc2c(c1)C(c1ccc(O)cc1)(c1ccc(O)cc1)C(=O)N2C	HTR5A ag ctr 10
COCCn1c(N)c(C(=O)NS(=O)(=O)c2ccc(C)cc2)c(=O)[nH]c1=O	HTR5A ag ctr 11
Cc1cc(NC(=O)COc2ccc3ccccc3c2Br)no1	HTR5A ag ctr 12
CCN1C(=O)/C(=C/C=C2/Sc3ccc4ccccc4c3N2CCO)SC1=S	none
COC(=O)C(NS(=O)(=O)c1ccccc1Br)C(C)C (stereo not drawn)	HTR5A ag ctr 14
Cc1ccc2nc(N(CCN(C)C)C(=O)c3ccc4c(c3)OCCO4)sc2c1	HTR5A ag ctr 13.6
COc1ccc(NC(=O)COc2cccc3c2OC(C)(C)C3)c(OC)c1	HTR5A ag ctr 13
Cc1ccc2oc(C(=O)Nc3nonc3C)c(C)c2c1	HTR5A ag ctr 11
CC(C)C[C@H]1CNC(=S)N1CC1CCCN1C[C@H](CC(C)C)N1C[C@H](Cc2ccccc2)N(CC2CCCCCC2)C1=S (stereo partly drawn)	none
Cc1ccc(Nc2nc(-c3ccc(S(=O)(=O)N4CCCC4)cc3)cs2)cc1C	HTR5A ag ctr 10
COC(=O)c1sc(NC(=O)c2c(C)noc2C)nc1C	none
COc1ccc(CCNC(=O)/C=C\c2ccccc2)cc1OC	none
CC(=O)Nc1ccc(S(=O)(=O)NN=Cc2ccc(Cl)c(Cl)c2)cc1	HTR5A ag ctr 11.8
Cc1c(C(=O)NC2CC2)oc2ccc(S(=O)(=O)N3CCCCCC3)cc12	none
CC1(C)COCN1C(=O)c1ccc(C#N)cc1	none
Cc1cc(C)c(S(=O)(=O)Nc2ccc(N3CCOCC3)cc2)c(C)c1	none
CC(=O)c1ccc(OCCCOc2cccc3cccnc23)cc1	none
COc1ccc(CCNC(=O)C2CC(c3cc(C(F)(F)F)cc(C(F)(F)F)c3)=NO2)cc1 (stereo not drawn)	none
OC(COC(c1ccccc1)c1ccccc1)CN1CCN(c2cccc(Cl)c2)CC1 (stereo not drawn)	none
CCn1nc(C)c(CN2CCC(C(=O)Nc3cccc(-c4cccc(F)c4)c3)CC2)c1C	HTR5A ag ctr 8.7
CC(C)N(CC(=O)Nc1ccc(Cl)cc1C(F)(F)F)C(=O)CCl	HTR5A ag ctr 12
CC(=O)N1CCCC(N2CCN(c3cccc(C(F)(F)F)c3)CC2)C1 (stereo not drawn)	none
O=C(COc1ccc([N+](=O)[O-])cc1)Nc1ccccc1N1CCCC1	none
C/C(=N/NS(=O)(=O)c1cc(C)ccc1C)c1c[nH]c2ccccc12	HTR5A ag ctr 11.9
COc1ccc(N=Cc2cc(Cc3ccccc3Cl)cc([N+](=O)[O-])c2O)cc1OC	none
Cc1ccc(NC2=C/C(=N\S(=O)(=O)c3cccs3)c3ccccc3C2=O)c(C)c1	OPRM1-OPRD1 ag 22
Cc1ncc([N+](=O)[O-])n1CCOC(=O)c1cc(Cl)cc(Cl)c1N	none
Cc1ccc(NC(=S)NCC2CCN(C(C)c3ccccc3)C2)cc1 (stereo not drawn)	none
O=C(/C=C/C(Cl)(Cl)Cl)Nc1ccc(Cl)cc1	OPRM1-OPRD1 ag 18, HTR5A ag ctr 17
CCOC(=O)Nc1sc(C)c(C)c1C(=O)OCC	HTR5A ag ctr 13
Cc1cccc(N(Cc2ccccc2)C(=O)CCl)c1	OPRM1-OPRD1 ag 66.7, HTR5A ag ctr 65.2
CCC(C)(c1ccc(C(=O)OC)s1)c1ccc(C(=O)OC)s1	none
CCS(=O)(=O)Nc1ccc(C(=O)CC2(O)C(=O)Nc3ccc(Br)cc32)cc1 (stereo not drawn)	none
Cn1ncc(Cl)c1C(=O)Nc1cc(C(F)(F)F)ccc1F	none
Cc1c(CC(=O)N2CCN(C(=O)C3COc4ccccc4O3)CC2)c(=O)oc2c(C)c(O)ccc12 (stereo not drawn)	OPRM1-OPRD1 inv 33.8
COc1ccccc1NC(=O)OC(C)c1ccc(Cl)cc1 (stereo not drawn)	HTR5A ag ctr 17
COC(=O)[C@H](NCc1ccc(OC)c(B(O)O)c1)C(C)C	HTR5A ag ctr 10.5
CCn1c(C)nc2cc(C(=O)NN=C(C)c3ccc(C#N)cc3)ccc21	HTR5A ag ctr 13
Cc1ccc2nc(N3CCN(c4cccc(C)c4C)CC3)c3nnnn3c2c1	none
O=C(CCN1C(=O)/C(=C/c2ccccc2)SC1=S)NCCc1ccc(O)cc1	HTR5A ag ctr 13.7
O=C(/C=C/c1ccc(Br)cc1)NC1CCCCCC1	HTR5A ag ctr 14
Cc1ccc2c(c1)COc1c3ccc(C(=O)N[C@@H](C)CO)cc3nn1-2	HTR5A ag ctr 14

Compound activity from PubChem.
